The source of these data is paper PMC4336329 (PLoS ONE, 2015).

Molecules are shown by their SMILES. Screen size: about 310,000 compounds; about 14,000 (4.5%) showed an effect of 50% or more. Effects have a minus sign here. The full list was thinned out, with strong results kept by preference.
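Note: peak tail current of the secondary pulse compared with the same well before compound.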

The assay deals with human ether-à-go-go-related gene (hERG) potassium channel (human, UniProt Q12809). The assay is described as follows: primary screen, population patch clamp on CHO cells stably expressing hERG; higher = less effect of the substance.
Chain of human ether-à-go-go-related gene (hERG) potassium channel (Q12809 whole entry, looked up): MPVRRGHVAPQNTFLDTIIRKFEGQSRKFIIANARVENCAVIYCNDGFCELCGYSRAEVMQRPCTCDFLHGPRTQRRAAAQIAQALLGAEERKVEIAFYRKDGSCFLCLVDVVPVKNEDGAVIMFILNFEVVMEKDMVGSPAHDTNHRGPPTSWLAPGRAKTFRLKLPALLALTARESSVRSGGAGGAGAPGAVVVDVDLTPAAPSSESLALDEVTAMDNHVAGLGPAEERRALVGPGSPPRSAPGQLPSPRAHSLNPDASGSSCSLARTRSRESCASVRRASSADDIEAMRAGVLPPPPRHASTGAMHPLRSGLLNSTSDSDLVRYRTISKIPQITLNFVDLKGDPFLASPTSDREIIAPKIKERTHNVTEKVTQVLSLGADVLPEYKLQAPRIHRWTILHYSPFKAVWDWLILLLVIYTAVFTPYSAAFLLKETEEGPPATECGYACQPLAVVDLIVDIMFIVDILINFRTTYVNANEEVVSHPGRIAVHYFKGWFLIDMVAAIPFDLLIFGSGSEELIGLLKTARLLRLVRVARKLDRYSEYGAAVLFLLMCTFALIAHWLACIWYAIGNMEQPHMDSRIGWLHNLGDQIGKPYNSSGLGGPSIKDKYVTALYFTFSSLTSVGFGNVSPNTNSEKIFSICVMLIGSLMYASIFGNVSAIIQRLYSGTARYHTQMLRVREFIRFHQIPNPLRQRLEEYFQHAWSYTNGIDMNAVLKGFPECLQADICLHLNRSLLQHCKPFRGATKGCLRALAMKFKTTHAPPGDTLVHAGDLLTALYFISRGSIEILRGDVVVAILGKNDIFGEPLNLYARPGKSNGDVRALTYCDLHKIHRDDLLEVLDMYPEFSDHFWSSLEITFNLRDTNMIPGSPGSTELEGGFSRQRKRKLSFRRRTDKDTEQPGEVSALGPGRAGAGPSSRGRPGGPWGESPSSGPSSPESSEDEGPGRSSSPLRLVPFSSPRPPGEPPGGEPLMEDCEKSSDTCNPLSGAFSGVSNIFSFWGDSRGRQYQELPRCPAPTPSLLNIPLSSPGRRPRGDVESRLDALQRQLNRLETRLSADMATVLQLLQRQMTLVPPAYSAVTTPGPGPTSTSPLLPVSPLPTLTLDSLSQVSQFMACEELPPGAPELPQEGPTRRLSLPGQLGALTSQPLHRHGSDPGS
Take `O=C1CC(C(=O)N2CCCc3ccccc32)CN1c1ccc(F)cc1` (stereo not shown): the “hERG current change (%, negative = inhibition) at 10uM” value was -22.2%.
Then `Cc1ccc(C2=NN(S(=O)(=O)c3ccccc3)C(c3ccco3)C2)cc1` (stereo not shown), with 8.53%; and `CCCCCCn1cc(C(=O)O)c(=O)c2cc(F)c(N3CCCCC3)cc21`, with 5.7%; and `Cc1ccc(NS(=O)(=O)c2ccc(-n3cccn3)cc2)c(C)c1`, with 22.8%.
The value for `O=S(=O)(c1cccc2nonc12)N1CCN(c2cccc(Cl)c2)CC1` was -4%.
The value for `CC(=O)C1=C(O)C(=O)N(c2ccc(Br)cc2)C1c1cccc([N+](=O)[O-])c1` (stereo not shown) was 24.5%; that for `CCCC1(CCC)NC(=O)N(CC(=O)c2cc(C)n(-c3ccc4c(c3)OCO4)c2C)C1=O` was 5.65%.
For the compound `CC(=O)N/C(=C\c1ccc(F)cc1)C(=O)N(C)C`, the “hERG current change (%, negative = inhibition) at 10uM” value is 14.2%.
The value for `COc1cccc(OC)c1CN1CCCC(C(=O)c2cccc(Cl)c2)C1` (stereo not shown) was -69%.
As for `O=S(=O)(Nc1ccc(-c2ccc3nncn3n2)cc1)c1cccc(F)c1`, the “hERG current change (%, negative = inhibition) at 10uM” value was 18.1%.
Then `CCOC(=O)COc1cc(OCC(=O)OCC)c2c(=O)cc(-c3ccccc3)oc2c1`, with -62.6%; and `CN1CCN(S(=O)(=O)c2ccc(NC(=O)c3cccs3)cc2)CC1`, with -11.3%; and `O=C(C1=C[C@@H](c2coc3ccccc3c2=O)C[C@@H](OCCCCO)O1)N1CCN(Cc2ccccc2)CC1`, with -57.9%.
`O=C(Nc1ccc(Nc2ccccc2)cc1)c1c(F)c(F)c(F)c(F)c1F`: the “hERG current change (%, negative = inhibition) at 10uM” value is recorded as 22.9%.
The value for `COc1ccc(-[n+]2c(-c3ccccc3)cc(-c3ccc(C)cc3)cc2-c2ccccc2)cc1.[O-][Cl+3]([O-])([O-])[O-]` was -77.7%; that for `O=C(CCNC(=O)C1CCN(S(=O)(=O)c2ccccc2)CC1)Nc1cccc(C(F)(F)F)c1` was -45.1%.
The value for `COCCC(=O)N1CCC(Oc2ccc(C(=O)NCCSC)cc2)CC1` was 13.6%; that for `CC(=O)c1ccc(NC(=O)CCCC(=O)c2ccccc2)cc1` was 12.6%.
Consider `Oc1c(C(c2ccco2)N2CCC3(CC2)OCCO3)sc2ncnn12` (stereo not shown), for which the “hERG current change (%, negative = inhibition) at 10uM” value is 1.38%.
The value for `O=C(c1ccc2c(c1)OCO2)C1CCCN(C(=O)NCc2ccccc2)C1` (stereo not shown) was -14.3%.
Then `O=C(N/N=C/c1ccc(OC(F)F)cc1OC(F)F)c1cccc(S(=O)(=O)N2CCOCC2)c1`, with -33.1%; and `CC(C)N1CCN(CCCc2ccccc2)CC1CCO` (stereo not shown), with -4.39%.
As for `Cc1cccc(C)c1NC(=O)CN(C)C(=O)c1ccc(-n2cncn2)c([N+](=O)[O-])c1`, the “hERG current change (%, negative = inhibition) at 10uM” value stood at -6.43%.
Regarding `O=C(c1ccco1)N1CCN(c2nc3ccccc3c(=O)n2-c2ccccc2)CC1`, the “hERG current change (%, negative = inhibition) at 10uM” value is -54.9%.
The value for `Cc1ccc(Cn2c(=N)c(C(=O)NCC3CCCO3)cc3c(=O)n4cccc(C)c4nc32)cc1` (stereo not shown) was -81.5%; that for `CC(C)(C)c1ccc(C(=O)C2CCCN(C3CCC3)C2)cc1` (stereo not shown) was -18.4%.
Then `CCN(Cc1ccccc1)C(=O)CCc1nnc(CCCc2ccccc2)o1`, with 21.1%; and `COc1cc(CNc2ccccc2)c([N+](=O)[O-])cc1OC.O=C(O)C(=O)O`, with -3.72%; and `CCOC(=O)c1sc2c(c1C)c(=O)n(CCO)c(=O)n2Cc1ccccc1`, with 4.88%.
The value for `CN(C)c1ccc(C(CC(=O)O)NC(=O)c2ccc(Cl)cc2)cc1` (stereo not shown) was -9.38%; that for `Cc1ccc(C)c(S(=O)(=O)N2CCN(CC(=O)Nc3ccc4c(c3)OCCO4)CC2)c1` was -13.9%; that for `CCOC(=O)C1CCN(S(=O)(=O)c2ccc(OC)c(C(=O)N3CCCCCC3)c2)CC1` was -12.5%.
As to `COc1cccc(Nc2cc(C)nc3nc(C)nn23)c1`, the “hERG current change (%, negative = inhibition) at 10uM” value is recorded as -12.8%.
On to `O=C(Nc1ccccc1N1CCN(C(=O)c2ccccc2)CC1)c1ccc(Cl)cc1`, for which the “hERG current change (%, negative = inhibition) at 10uM” value is on record as -73.2%.
With `Cc1sc2nc(C3CC3)nc(N3CCN(C(=O)c4ccccc4F)CC3)c2c1C.Cl`, the “hERG current change (%, negative = inhibition) at 10uM” value is on record as -37.6%.
The value for `C/C(=N\NC(=O)CCc1ccccc1)c1ccc(Br)cc1` was 11%.
For the compound `CCN(CCNC(=O)C1CCN(S(=O)(=O)CC)CC1)c1ccccc1`, the “hERG current change (%, negative = inhibition) at 10uM” value is -16.9%.
Then `COc1cc(CCC(=O)N2CCN(c3ccc(N4CCOCC4)nn3)CC2)cc(OC)c1OC`, with -9.65%.
The value for `O=C1c2ccccc2N2C(=O)c3ccccc3C2N1Cc1ccco1` (stereo not shown) was -27.4%; that for `CCCCCn1c(=NC(=O)c2ccco2)c(C(=O)OCC)cc2c(=O)n3ccccc3nc21` was -73.5%.
For the compound `CN(Cc1ccccc1)CC(O)COc1ccc(CNCc2nccn2C)cc1` (stereo not shown), the “hERG current change (%, negative = inhibition) at 10uM” value is on record as -72.5%.
Then `Cc1nc2ccccn2c1C(=O)N/N=C/c1ccc([N+](=O)[O-])o1`, with -64.1%; and `CCOc1ccccc1N(CC(=O)NC1CCCCC1)S(=O)(=O)c1ccc(C)cc1`, with -7.2%.
Then `c1ccc(CSc2ccc(-c3cccnc3)nn2)cc1`, with -13.7%; and `CC1CC(C)CN(CC(=O)c2cccs2)C1` (stereo not shown), with -9.99%; and `C(=N\N(c1ccccc1)c1ccccc1)/c1ccc2c(c1)OCO2`, with 4.28%.
Take `O=C(NCc1cccnc1)c1cccc(-c2cc3ccccc3oc2=O)c1`: the “hERG current change (%, negative = inhibition) at 10uM” value was -63.9%.
As for `Cc1ccccc1OCC(=O)Nc1ccc2c(c1)OCO2`, the “hERG current change (%, negative = inhibition) at 10uM” value was -7.9%.
The value for `O=[N+]([O-])c1cc(Cl)c(O)c(-[n+]2c(-c3ccccc3)cc(-c3ccccc3)cc2-c2ccccc2)c1.[O-][Cl+3]([O-])([O-])[O-]` was -38.7%; that for `O=c1c2cc([N+](=O)[O-])ccc2nc(CN2CCN(c3ccccn3)CC2)n1-c1ccccc1F` was -28.3%.
For the compound `Cc1cc(C)c(NC(=S)N(CCc2ccncc2)C(C)C)c(C)c1`, the “hERG current change (%, negative = inhibition) at 10uM” value is reported as -8.82%.
The value for `COc1ccccc1C(CNC(=O)C(C)(C)Oc1ccc(Cl)cc1)N1CCCC1` (stereo not shown) was -45.1%; that for `COCCCNc1nc2ccccc2nc1NS(=O)(=O)c1ccc(C)cc1` was -8.35%; that for `COc1ccc(C)cc1NC(=O)c1ccc(S(=O)(=O)N2CCOCC2)cc1` was 2.48%.
Then `CC(/C=N/Nc1nc2ccccc2[nH]1)=C\c1ccccc1`, with -41.8%.
Take `COc1cc2c(cc1OC)CN(CC(=O)Nc1ccc(C#N)cc1)CC2`: the “hERG current change (%, negative = inhibition) at 10uM” value is reported as -63.1%.
Then `CC(=O)Nc1ccccc1OCCOc1ccc(Br)cc1`, with -1.67%.
For `COc1ccc(NC(=O)c2ccco2)cc1NC(=O)c1ccccc1F`, the “hERG current change (%, negative = inhibition) at 10uM” value was 25.6%.
